# The full data set covers some 7,900 targets. This sample favours those with a hit. About 0.6% of all pairs of compound and target were hits. Values without a mark were called inactive.
# Tests used:
# Test in all cases: log2 fold change, soluble protein after heating vs DMSO (PISA); higher = thermal stabilisation; K562 cells, 10 uM, 30 min; active = over 0.2 and 3.5 SD of the protein, either way, in both replicates (recomputed)
# bafetinib = compound: Cc1ccc(NC(=O)c2ccc(CN3CC[C@H](N(C)C)C3)c(C(F)(F)F)c2)cc1Nc1nccc(-c2cncnc2)n1 [bafetinib]
# Summary of the method: (§1)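 K562 cells at 2×10^6 cells/mL were treated with 10 μM compound for 30 min. Aliquots were heated for 3 min across 48°C-58°C, pooled, and extracted in PBS with 0.5% NP-40 at 4°C; soluble protein was the supernatant after 21,000xg for 90 min. Soluble protein was quantified by TMTpro 16plex LC-MS/MS with channel sums equalised, and reported as log2 fold change in thermal stability against DMSO controls, with values from duplicates.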
# [1] = compound: Cc1cccc(CC(=O)N2CCc3c2ccc(-c2cn(C)c4ncnc(N)c24)c3F)n1
# Summary of the method: as §1
# nilotinib = compound: Cc1cn(-c2cc(NC(=O)c3ccc(C)c(Nc4nccc(-c5cccnc5)n4)c3)cc(C(F)(F)F)c2)cn1 [nilotinib]
# Summary of the method: as §1
# [2] = compound: Cc1nc(Nc2n[nH]c3c2CN(C(=O)N[C@H](CN(C)C)c2ccccc2)C3(C)C)c2sccc2n1
# Summary of the method: as §1
# dasatinib = compound: Cc1nc(Nc2ncc(C(=O)Nc3c(C)cccc3Cl)s2)cc(N2CCN(CCO)CC2)n1 [dasatinib]
# Summary of the method: as §1
# [3] = compound: Cc1ncc(-c2ccnc(Nc3ccc(S(C)(=O)=O)cc3)n2)n1C(C)C
# Summary of the method: as §1
# [4] = compound: Cn1cc(-c2ccc3c(c2)CCN3C(=O)Cc2cccc(C(F)(F)F)c2)c2c(N)ncnc21
# Summary of the method: as §1
# [5] = compound: Cn1cc(-c2ccc3nnc(C(F)(F)c4ccc5ncccc5c4)n3n2)cn1
# Summary of the method: as §1
# tipifarnib = compound: Cn1cncc1[C@@](N)(c1ccc(Cl)cc1)c1ccc2c(c1)c(-c1cccc(Cl)c1)cc(=O)n2C [tipifarnib]
# Summary of the method: as §1
# mubritinib = compound: FC(F)(F)c1ccc(/C=C/c2nc(COc3ccc(CCCCn4ccnn4)cc3)co2)cc1 [mubritinib]
# Summary of the method: as §1
# [6] = compound: NC(=O)Nc1cc(-c2cccc(F)c2)sc1C(=O)N[C@H]1CCCNC1
# Summary of the method: as §1
# [7] = compound: NC(=O)c1cnc(N[C@@H]2CCCC[C@@H]2N)nc1Nc1cccc(-n2nccn2)c1
# Summary of the method: as §1
# [8] = compound: NC1(c2ccc(-c3nc4ccn5c(=O)[nH]nc5c4cc3-c3ccccc3)cc2)CCC1
# Summary of the method: as §1
# [9] = compound: NCC(=O)Nc1ccc(-n2nc(C(F)(F)F)cc2-c2ccc3c(ccc4ccccc43)c2)cc1
# Summary of the method: as §1
# entinostat = compound: Nc1ccccc1NC(=O)c1ccc(CNC(=O)OCc2cccnc2)cc1 [entinostat]
# Summary of the method: as §1
# vorinostat = compound: O=C(CCCCCCC(=O)Nc1ccccc1)NO [vorinostat]
# Summary of the method: as §1
# citarinostat = compound: O=C(CCCCCCNC(=O)c1cnc(N(c2ccccc2)c2ccccc2Cl)nc1)NO [citarinostat]
# Summary of the method: as §1
# silmitasertib = compound: O=C(O)c1ccc2c(c1)nc(Nc1cccc(Cl)c1)c1ccncc12 [silmitasertib]
# Summary of the method: as §1
# [10] = compound: O=C1NC(=O)C(c2cnc3ccccn23)=C1c1cn2c3c(cc(F)cc13)CN(C(=O)N1CCCCC1)CC2
# Summary of the method: as §1
# [11] = compound: c1cc(OCCN2CCCCC2)cc(-c2n[nH]c3ccc(-c4nnc[nH]4)cc23)c1
# Summary of the method: as §1
# Sequence of UniProt P14618 (P14618 whole entry, looked up): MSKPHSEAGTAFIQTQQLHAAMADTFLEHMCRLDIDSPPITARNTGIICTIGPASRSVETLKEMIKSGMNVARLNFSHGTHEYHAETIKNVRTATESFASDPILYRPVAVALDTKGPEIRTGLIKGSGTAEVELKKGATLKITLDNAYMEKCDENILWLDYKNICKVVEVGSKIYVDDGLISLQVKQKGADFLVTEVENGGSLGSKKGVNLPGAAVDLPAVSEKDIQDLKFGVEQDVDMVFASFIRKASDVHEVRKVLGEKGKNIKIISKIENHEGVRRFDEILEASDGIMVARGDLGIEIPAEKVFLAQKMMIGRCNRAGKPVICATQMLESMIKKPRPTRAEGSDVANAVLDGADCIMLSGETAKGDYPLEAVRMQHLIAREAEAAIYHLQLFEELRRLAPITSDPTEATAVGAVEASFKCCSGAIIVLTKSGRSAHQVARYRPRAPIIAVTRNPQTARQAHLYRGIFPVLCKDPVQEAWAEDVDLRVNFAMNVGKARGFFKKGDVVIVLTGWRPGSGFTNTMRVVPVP
# Sequence of UniProt Q5JVF3 (Q5JVF3 whole entry, looked up): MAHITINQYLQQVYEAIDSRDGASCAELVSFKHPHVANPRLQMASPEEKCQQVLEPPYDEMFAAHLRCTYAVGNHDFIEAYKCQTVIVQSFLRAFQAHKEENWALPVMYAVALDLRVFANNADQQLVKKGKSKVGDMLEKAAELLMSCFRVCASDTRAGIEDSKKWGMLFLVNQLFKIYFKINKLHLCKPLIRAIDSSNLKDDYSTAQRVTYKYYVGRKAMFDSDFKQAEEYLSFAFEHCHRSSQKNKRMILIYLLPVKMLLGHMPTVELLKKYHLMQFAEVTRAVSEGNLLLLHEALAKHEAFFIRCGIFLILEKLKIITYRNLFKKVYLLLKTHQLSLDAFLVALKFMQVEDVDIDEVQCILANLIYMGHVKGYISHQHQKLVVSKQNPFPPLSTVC
# Sequence of UniProt Q86UU1 (Q86UU1 whole entry, looked up): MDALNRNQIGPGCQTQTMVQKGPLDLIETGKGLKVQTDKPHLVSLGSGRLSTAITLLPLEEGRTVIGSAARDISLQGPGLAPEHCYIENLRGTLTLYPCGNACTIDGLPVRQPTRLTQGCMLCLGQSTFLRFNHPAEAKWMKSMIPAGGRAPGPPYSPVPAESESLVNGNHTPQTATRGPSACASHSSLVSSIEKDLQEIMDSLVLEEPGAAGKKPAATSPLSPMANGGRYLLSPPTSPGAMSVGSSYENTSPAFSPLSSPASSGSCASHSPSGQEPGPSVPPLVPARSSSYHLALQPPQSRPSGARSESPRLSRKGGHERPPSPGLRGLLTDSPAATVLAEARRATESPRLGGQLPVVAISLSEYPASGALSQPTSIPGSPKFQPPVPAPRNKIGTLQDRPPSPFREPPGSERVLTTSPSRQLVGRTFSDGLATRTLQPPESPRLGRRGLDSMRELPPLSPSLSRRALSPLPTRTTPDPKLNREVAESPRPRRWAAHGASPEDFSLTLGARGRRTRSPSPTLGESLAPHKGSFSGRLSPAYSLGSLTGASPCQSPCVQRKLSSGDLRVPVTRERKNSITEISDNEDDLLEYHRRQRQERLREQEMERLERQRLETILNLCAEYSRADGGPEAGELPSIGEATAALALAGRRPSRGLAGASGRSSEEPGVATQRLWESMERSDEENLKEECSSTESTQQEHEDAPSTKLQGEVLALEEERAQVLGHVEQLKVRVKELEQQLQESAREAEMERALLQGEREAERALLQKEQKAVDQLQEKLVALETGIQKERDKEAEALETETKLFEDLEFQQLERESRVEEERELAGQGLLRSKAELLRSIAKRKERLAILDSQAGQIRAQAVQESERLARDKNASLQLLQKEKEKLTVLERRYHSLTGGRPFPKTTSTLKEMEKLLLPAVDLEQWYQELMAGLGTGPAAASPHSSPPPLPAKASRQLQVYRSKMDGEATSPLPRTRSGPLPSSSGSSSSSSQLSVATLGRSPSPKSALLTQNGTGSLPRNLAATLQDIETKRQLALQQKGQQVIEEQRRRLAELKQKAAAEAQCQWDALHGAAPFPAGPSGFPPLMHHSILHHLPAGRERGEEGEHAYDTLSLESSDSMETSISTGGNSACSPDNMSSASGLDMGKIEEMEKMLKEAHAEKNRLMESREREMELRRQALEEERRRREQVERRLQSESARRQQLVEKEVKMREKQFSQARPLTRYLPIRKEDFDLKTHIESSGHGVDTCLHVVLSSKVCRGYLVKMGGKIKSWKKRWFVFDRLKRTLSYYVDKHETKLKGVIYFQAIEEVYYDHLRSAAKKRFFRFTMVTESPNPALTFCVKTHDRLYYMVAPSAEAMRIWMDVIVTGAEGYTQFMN
# Sequence of UniProt Q15126 (Q15126 whole entry, looked up): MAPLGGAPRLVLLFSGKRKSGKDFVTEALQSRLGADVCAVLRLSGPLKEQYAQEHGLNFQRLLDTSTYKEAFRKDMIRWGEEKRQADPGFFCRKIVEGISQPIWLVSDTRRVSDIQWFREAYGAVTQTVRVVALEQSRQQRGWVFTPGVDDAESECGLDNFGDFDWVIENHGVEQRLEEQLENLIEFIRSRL
# Sequence of UniProt P46020 (P46020 whole entry, looked up): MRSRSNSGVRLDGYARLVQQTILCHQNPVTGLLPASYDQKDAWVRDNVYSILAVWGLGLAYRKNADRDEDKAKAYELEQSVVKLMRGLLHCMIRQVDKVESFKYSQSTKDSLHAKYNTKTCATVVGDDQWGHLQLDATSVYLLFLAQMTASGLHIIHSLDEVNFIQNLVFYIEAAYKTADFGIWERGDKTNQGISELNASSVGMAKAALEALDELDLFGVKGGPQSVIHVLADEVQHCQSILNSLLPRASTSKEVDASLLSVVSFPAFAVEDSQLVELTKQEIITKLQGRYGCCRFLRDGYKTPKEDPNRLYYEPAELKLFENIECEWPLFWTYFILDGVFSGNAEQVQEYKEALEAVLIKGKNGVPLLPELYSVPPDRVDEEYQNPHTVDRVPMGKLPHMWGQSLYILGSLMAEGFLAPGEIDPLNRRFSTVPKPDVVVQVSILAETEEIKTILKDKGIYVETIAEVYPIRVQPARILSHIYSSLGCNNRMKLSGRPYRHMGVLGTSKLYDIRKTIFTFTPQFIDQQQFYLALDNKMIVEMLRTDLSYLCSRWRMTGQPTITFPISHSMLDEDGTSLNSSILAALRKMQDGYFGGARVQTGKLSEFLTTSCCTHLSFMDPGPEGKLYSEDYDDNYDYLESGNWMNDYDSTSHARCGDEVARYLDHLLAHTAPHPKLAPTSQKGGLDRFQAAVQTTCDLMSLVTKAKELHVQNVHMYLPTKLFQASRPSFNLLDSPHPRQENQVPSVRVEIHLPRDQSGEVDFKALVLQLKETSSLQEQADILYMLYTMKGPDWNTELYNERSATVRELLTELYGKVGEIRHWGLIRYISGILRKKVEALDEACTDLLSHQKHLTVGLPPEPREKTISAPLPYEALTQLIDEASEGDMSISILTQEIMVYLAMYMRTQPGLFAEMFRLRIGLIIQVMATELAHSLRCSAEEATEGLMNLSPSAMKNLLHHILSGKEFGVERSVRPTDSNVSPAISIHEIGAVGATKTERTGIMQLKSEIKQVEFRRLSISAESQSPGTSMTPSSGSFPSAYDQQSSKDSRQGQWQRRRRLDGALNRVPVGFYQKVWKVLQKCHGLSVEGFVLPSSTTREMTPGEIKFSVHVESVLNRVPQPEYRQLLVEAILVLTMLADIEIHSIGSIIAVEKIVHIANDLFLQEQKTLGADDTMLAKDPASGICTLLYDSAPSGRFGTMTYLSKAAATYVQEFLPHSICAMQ
# Sequence of UniProt Q14289 (Q14289 whole entry, looked up): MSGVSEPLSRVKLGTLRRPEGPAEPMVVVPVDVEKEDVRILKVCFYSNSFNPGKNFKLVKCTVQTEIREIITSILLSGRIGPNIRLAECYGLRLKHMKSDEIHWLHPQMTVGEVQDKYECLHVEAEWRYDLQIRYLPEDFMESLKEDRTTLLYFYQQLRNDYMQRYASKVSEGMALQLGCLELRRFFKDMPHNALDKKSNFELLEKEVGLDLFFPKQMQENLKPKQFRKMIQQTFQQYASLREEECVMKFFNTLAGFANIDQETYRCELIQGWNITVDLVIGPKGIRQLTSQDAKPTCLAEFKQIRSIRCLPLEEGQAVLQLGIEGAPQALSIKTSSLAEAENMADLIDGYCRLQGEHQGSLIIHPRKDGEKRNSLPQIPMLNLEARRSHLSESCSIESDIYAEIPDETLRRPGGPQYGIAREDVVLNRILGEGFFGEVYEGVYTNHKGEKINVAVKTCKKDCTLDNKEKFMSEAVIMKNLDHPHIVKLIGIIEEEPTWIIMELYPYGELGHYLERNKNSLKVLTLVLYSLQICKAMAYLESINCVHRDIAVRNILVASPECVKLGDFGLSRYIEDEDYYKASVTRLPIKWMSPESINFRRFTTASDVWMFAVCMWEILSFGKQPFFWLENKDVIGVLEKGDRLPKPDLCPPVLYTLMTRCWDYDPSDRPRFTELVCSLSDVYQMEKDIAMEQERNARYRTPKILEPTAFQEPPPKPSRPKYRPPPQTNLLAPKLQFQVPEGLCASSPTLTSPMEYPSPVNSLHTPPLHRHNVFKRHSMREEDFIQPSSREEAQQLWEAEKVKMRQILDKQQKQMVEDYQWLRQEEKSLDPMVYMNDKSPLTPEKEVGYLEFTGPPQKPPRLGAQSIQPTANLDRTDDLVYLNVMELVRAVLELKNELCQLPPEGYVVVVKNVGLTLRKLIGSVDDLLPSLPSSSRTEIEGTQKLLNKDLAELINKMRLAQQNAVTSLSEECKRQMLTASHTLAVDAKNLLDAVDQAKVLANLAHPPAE
# Sequence of UniProt O43924 (O43924 whole entry, looked up): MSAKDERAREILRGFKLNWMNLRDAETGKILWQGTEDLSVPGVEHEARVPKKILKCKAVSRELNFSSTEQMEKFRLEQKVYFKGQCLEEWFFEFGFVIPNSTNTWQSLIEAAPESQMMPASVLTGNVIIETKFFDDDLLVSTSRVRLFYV
Target,log2 fold change (bafetinib),log2 fold change [1],log2 fold change (nilotinib),log2 fold change [2],log2 fold change (dasatinib),log2 fold change [3],log2 fold change [4],log2 fold change [5],log2 fold change (tipifarnib),log2 fold change (mubritinib),log2 fold change [6],log2 fold change [7],log2 fold change [8],log2 fold change [9],log2 fold change (entinostat),log2 fold change (vorinostat),log2 fold change (citarinostat),log2 fold change (silmitasertib),log2 fold change [10],log2 fold change [11]
PKN2 (UniProt Q16513),0.068,0.062,0.125,-0.219,-0.138,0.051,0.016,0.01,-0.059,0.048,-0.055,-0.134,-0.051,-0.021,0.105,0.023,0.073,0.01,-0.008,-0.086
PHKA1 (UniProt P46020),0.023,-0.004,-0.233,-0.021,-0.303,0.023,0.027,-0.092,0.083,-0.04,0.03,0.046,-0.202,,-0.005,0.013,0.128,0.004,0.027,-0.068
PJA2 (UniProt O43164),-0.121,-0.072,0.023,-0.021,0.036,-0.04,-0.06,0.008,0.071,0.018,-0.006,-0.047,-0.049,0.029,0.004,-0.001,-0.005,0.026,-0.059,-0.075
PKM isoform 2 (UniProt P14618),-0.155,0.029,0.121,-0.104,-0.014,0.198,,0.017,0.209,0.05,0.123,0.175,-0.063,0.116,0.05,-0.195,-0.075,-0.052,0.043,-0.093
PCF11 (UniProt O94913),-0.099,0.078,,,,,-0.095,0.007,0.168,0.179,,-0.047,-0.333,-0.179,,-0.04,0.001,-0.113,,0.112
PMVK (UniProt Q15126),0.057,-0.203,-0.214,-0.064,-0.308,-0.139,-0.098,,,-0.025,-0.04,-0.001,-0.114,0.29,-0.08,-0.134,,0.065,0.048,
PSMD5 (UniProt Q16401),-0.09,0.006,-0.015,-0.026,-0.026,0.006,0.018,0.002,-0.05,0.023,-0.001,0.009,-0.094,-0.009,0.01,0.008,0.033,0.038,-0.032,-0.009
PPP2R5B (UniProt Q15173),0.006,-0.057,-0.187,0.095,-0.047,-0.042,,,-0.067,-0.023,,0.017,-0.167,-0.006,,0.112,0.122,0,,0.127
PHLDB1 isoform 2 (UniProt Q86UU1),-0.112,0.117,0.136,-0.265,-0.073,-0.128,0.061,0.016,0.057,0.14,,0.112,-0.057,-0.186,,0.229,-0.014,0.045,-0.178,-0.117
PARL (UniProt Q9H300),-0.169,0.061,0.047,-0.011,0.015,0.018,0.017,0.051,-0.023,0.021,0.025,-0.06,-0.07,-0.09,0.023,-0.07,0.054,0.032,-0.082,-0.017
PRG4 (UniProt Q92954),-0.095,0.104,-0.05,0.065,0,0.258,0.203,0.068,,-0.016,-0.168,-0.113,-0.16,-0.068,-0.156,0.201,-0.015,0,-0.109,-0.097
PTK2B (UniProt Q14289),-0.024,-0.063,0.14,0.104,-0.043,0.276,-0.113,-0.014,-0.521,-0.003,0.076,0.091,-0.13,-0.092,0.128,0.011,,0.054,0.072,
PPP1R12C (UniProt Q9BZL4),-0.085,0.612 (active),0.069,-0.26,-0.065,-0.213,,-0.018,-0.219,-0.118,-0.151,,-0.031,-0.022,0.072,0.487,-0.008,0.122,-0.073,-0.278
PCID2 (UniProt Q5JVF3),0.07,0.078,-0.013,-0.061,-0.254,-0.02,0.038,-0.036,-0.071,0.109,-0.019,,-0.103,0.06,0.12,0.199,-0.004,0.038,-0.15,0.062
POLR2E (UniProt P19388),0.055,-0.03,-0.007,0.112,0.025,0.306,-0.056,0.005,-0.088,0.023,,0,-0.021,-0.02,,-0.115,-0.001,0.134,0.117,-0.088
PATL1 (UniProt Q86TB9),-0.007,0.034,,,-0.032,,0.08,-0.013,0.039,-0.04,0.054,-0.213,-0.047,-0.025,0.052,0.106,0.02,0.04,0.069,-0.093
PDE6D (UniProt O43924),0.266,0.169,0.191,-0.238,0.026,0.011,0.385,,,0.565,0.001,-0.113,0.122,0.025,0.125,-0.007,,0.077,0.009,
PLCL1 (UniProt Q15111),-0.045,0.039,-0.06,-0.197,,-0.324,-0.116,0.028,,-0.018,0.05,-0.035,-0.069,-0.01,0.043,-0.012,0.02,-0.475,-0.854 (active),0.05

# Reference: the supplement of paper PMC10849652
